High-throughput results: PubChem BioAssay, Buhrlage Lab, Dana-Farber Cancer Institute and Novartis Institutes for BioMedical Research (Cambridge, Mass)
Only some compounds are listed: those with a hit (about 11% of all), similar ones and a draw of the others.
USP28 block: inhibitors of human USP28 deubiquitinase; inhibition, % at 25 µM; purified USP28, Ub-rhodamine cleavage fluorescence, 30 min; Q96RU2; 47,000 compounds, 3% hits
USP17 block: blocks human USP17 ubiquitin-rhodamine cleavage; A8MUK1; purified USP17, Ub-rhodamine cleavage fluorescence, 3 h; inhibition, % at 50 µM; 47,000 compounds, 6.5% hits
Target sequence (A8MUK1 whole entry, looked up): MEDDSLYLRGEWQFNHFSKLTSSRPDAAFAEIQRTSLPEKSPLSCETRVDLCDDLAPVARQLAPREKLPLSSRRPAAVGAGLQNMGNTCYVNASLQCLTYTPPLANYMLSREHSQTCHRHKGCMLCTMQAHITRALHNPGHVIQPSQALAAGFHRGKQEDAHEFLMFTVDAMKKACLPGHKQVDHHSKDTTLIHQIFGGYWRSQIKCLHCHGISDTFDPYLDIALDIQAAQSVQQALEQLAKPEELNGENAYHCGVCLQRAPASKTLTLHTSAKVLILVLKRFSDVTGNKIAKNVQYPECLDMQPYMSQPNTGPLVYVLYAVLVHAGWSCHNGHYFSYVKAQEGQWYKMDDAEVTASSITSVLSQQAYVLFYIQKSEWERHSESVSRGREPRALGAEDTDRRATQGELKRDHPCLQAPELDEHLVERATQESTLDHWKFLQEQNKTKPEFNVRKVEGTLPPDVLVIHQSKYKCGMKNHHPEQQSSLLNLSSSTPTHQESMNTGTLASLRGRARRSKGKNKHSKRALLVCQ
USP30 inh: human USP30 deubiquitinase inhibition. 47,000 compounds, 5.3% hits. AID 1645860. Q70CQ3. inhibition, % at 25 µM. purified USP30, Ub-rhodamine cleavage fluorescence
* = called active by the depositor. No stated cut-off is given here; in the data, active means inhibition above about 30%; inactive means the rest.

How did CCN1C(=O)Cc2cc(NS(=O)(=O)c3ccc(OC)cc3)ccc21 do in these assays?
USP28 block: 15.6; USP17 block: 0.0; USP30 inh: 21.8

What do the screens show for `COc1ccccc1C1CNCCN1Cc1scnc1C` (stereo unspecified)?
USP28 block: -17.0; USP17 block: -13.0; USP30 inh: -15.9

What do the screens show for `COc1ccc(OC)c(N(CC(=O)NC2CCCCC2)C(=O)CCC(=O)Nc2ccccn2)c1`?
USP28 block: 3.1; USP17 block: 8.8; USP30 inh: 30.5*

What do the screens show for `CC(=O)Nc1ccc(S(=O)(=O)N2CCN(c3ccnc4cc(Cl)ccc34)CC2)cc1`?
USP28 block: -6.7; USP17 block: -7.3; USP30 inh: 16.4

What do the screens show for `Cc1[nH]c(C)c(S(=O)(=O)Nc2ccc(Cl)cc2)c1-c1nc(C2CC2)no1`?
USP28 block: 16.9; USP17 block: 15.1; USP30 inh: 20.0

How did Cc1csc2nc3n(c(=O)c12)CCN(Cc1cnc[nH]1)CC3 do in these assays?
USP28 block: -0.9; USP17 block: -11.7; USP30 inh: 6.5

Results for COc1ccccc1CNC(=O)c1cnc2ccccc2n1 ?
USP28 block: -13.1; USP17 block: -9.1; USP30 inh: -8.6

What do the screens show for `Cc1nc(NC(=O)c2ccc(F)cc2)nc2cc3c(cc12)OCO3`?
USP28 block: -0.2; USP17 block: 36.3*; USP30 inh: -227.6

What do the screens show for `Cc1cc(-c2cncc(CC3CCN(S(=O)(=O)N(C)C)CC3)n2)n[nH]1`?
USP28 block: -15.1; USP17 block: -19.0; USP30 inh: -23.1

What do the screens show for `CNc1nc2c(c(=O)n1-c1ccccc1)CCN(C(=O)NC1CCCC1)C2`?
USP28 block: -1.0; USP17 block: 4.2; USP30 inh: -16.2

How did CNC(=O)C1CN(C(=O)c2cccc(OC)c2)CC12CCCC2 (stereo unspecified) do in these assays?
USP28 block: 1.2; USP17 block: 2.2; USP30 inh: 9.1

What do the screens show for `Cc1ccc2oc(SCc3noc(CCC(=O)Nc4ccccc4)n3)nc2c1`?
USP28 block: -2.6; USP17 block: 0.2; USP30 inh: 1.3

How did O=C(OCC(=O)c1cccs1)c1ccc(Cl)cc1 do in these assays?
USP28 block: 17.6; USP17 block: 1.0; USP30 inh: 6.9

Results for COc1cccc(CC(=O)N[C@@H](C)c2nc3cc(-c4ccc(F)cc4)ncn3n2)c1 ?
USP28 block: 7.5; USP17 block: 9.0; USP30 inh: 13.0

How did COc1ccc(C2c3c(C)nn(-c4ccccc4)c3N=C3C(=O)Nc4ccccc4N32)cc1 (stereo unspecified) do in these assays?
USP28 block: -9.0; USP17 block: -15.4; USP30 inh: -36.4

Results for O=C(O)c1ccc(NCc2nc3ccccc3n2Cc2ccccc2F)cc1 ?
USP28 block: 12.7; USP17 block: 27.7; USP30 inh: 20.3

What do the screens show for `O=C1CN(C(=O)COC(=O)c2ccc(Cl)cc2)c2ccccc2N1`?
USP28 block: 2.7; USP17 block: 0.5; USP30 inh: -50.0

What do the screens show for `CSc1ncc(C(=O)N2CCC(C3CCCCC3)C2)cn1` (stereo unspecified)?
USP17 block: 14.8

What do the screens show for `COc1cccc(CNS(=O)(=O)c2ccc3c(c2)CCCN3C(=O)C2CCC2)c1`?
USP28 block: 30.2*; USP17 block: 2.0; USP30 inh: 0.3

Results for CN(Cc1ccccc1F)C(=O)c1nc(-c2ccccc2)n(-c2ccccc2)n1 ?
USP28 block: 21.0; USP17 block: 24.7; USP30 inh: 46.8*

Results for COc1cc(COCC(O)CN2CCN(c3cc(Cl)ccc3C)CC2)cc(OC)c1OC (stereo unspecified) ?
USP28 block: 7.1; USP17 block: -4.2; USP30 inh: 3.0

How did COc1cccc(NC(=O)CCc2c(C)nc3c(c2C)c(=O)n(C)c(=O)n3C)c1 do in these assays?
USP28 block: 37.1*; USP17 block: 14.2; USP30 inh: 35.0*

How did NC(=O)N1CCCCCC1C1CCN(c2ncnc3sccc23)CC1 (stereo unspecified) do in these assays?
USP28 block: -18.8; USP17 block: -24.0; USP30 inh: -22.9

What do the screens show for `O=C(NCC(O)COc1ccc([N+](=O)[O-])cc1)Nc1ccccc1` (stereo unspecified)?
USP28 block: 8.9; USP17 block: -16.4; USP30 inh: 4.9

Results for CCc1nnc(NC(=O)C2CCN(C(=O)c3ccccc3F)CC2)s1 ?
USP28 block: 14.0; USP17 block: 10.9; USP30 inh: -3.4

Results for O=C1CC(c2ccco2)Cc2nc(N3CCc4ccccc43)ncc21 (stereo unspecified) ?
USP28 block: 22.1; USP17 block: 36.5*; USP30 inh: -8.1

How did Cc1nc(-c2ccccc2)sc1C(=O)NCc1ccc2c(c1)OCO2 do in these assays?
USP28 block: 5.6; USP17 block: -0.3; USP30 inh: 21.0

Results for CCn1ccc(C(=O)N2CCc3[nH]nc(-c4ccc(C)cc4)c3C2)n1 ?
USP28 block: -0.1; USP17 block: -5.8; USP30 inh: -3.8

What do the screens show for `COc1cccc(NC(=O)c2ccc(-c3csc(C)n3)cc2)c1`?
USP28 block: 59.8*; USP17 block: 7.9; USP30 inh: 7.4

How did Cc1c(C(=O)OCC(=O)Nc2ccc3c(c2)OCO3)oc2ccc(Br)cc12 do in these assays?
USP28 block: -4.1; USP17 block: -4.5; USP30 inh: -41.4

Results for COc1cccc(Nc2nc(NCc3ccccc3)nc3c2cnn3C)c1 ?
USP28 block: 39.5*; USP17 block: 27.4; USP30 inh: -29.6

How did O=C(Cn1c(=O)n(Cc2ccccc2)c(=O)c2cc(Cl)ccc21)NCc1ccco1 do in these assays?
USP28 block: -5.3; USP17 block: -10.4; USP30 inh: -38.5

What do the screens show for `Cc1ccc(-n2cc(C(=O)N3CCc4ccccc4C3)nn2)cc1`?
USP28 block: -4.3; USP17 block: 7.4; USP30 inh: -1.0

What do the screens show for `CN(C)c1cccc(C(=O)Nc2nnc(C3CCCCC3)s2)c1`?
USP28 block: 14.0; USP17 block: 0.5; USP30 inh: -27.1

What do the screens show for `CC(c1cc2ccccc2o1)N(C)c1ncnc2sccc12` (stereo unspecified)?
USP28 block: 34.7*; USP17 block: 24.9; USP30 inh: -7.0

Results for CN1CCN(C(=O)C2CCN(S(=O)(=O)c3ccc4c(c3)OCCCO4)CC2)CC1 ?
USP28 block: 5.7; USP17 block: 19.1; USP30 inh: 21.4

How did COc1ccc(NC(=O)c2nnn(-c3ccc(F)cc3)c2C)cc1 do in these assays?
USP28 block: 18.4; USP17 block: 48.0*; USP30 inh: 2.3

Results for CCOC(=O)C(C)Sc1nc(=O)n2cccc(C)c2n1 (stereo unspecified) ?
USP28 block: 13.2; USP17 block: 22.4; USP30 inh: 30.2*

What do the screens show for `O=C(Nc1ccc(S(=O)(=O)N2CCCCC2c2cccnc2)cc1)c1ccc2c(c1)OCO2` (stereo unspecified)?
USP28 block: 41.0*; USP17 block: 29.5; USP30 inh: 44.2*

Results for O=C(NC1CCCC1)c1cccc(-c2ccc(N3CCCC3)nc2)c1 ?
USP28 block: -2.7; USP17 block: 50.8*; USP30 inh: -40.2

How did O=C1c2[nH]nc(-c3ccccc3O)c2C(c2ccc(F)cc2)N1Cc1ccco1 (stereo unspecified) do in these assays?
USP28 block: 51.7*; USP17 block: 39.4*; USP30 inh: 51.6*

How did C[C@@H](NS(=O)(=O)c1cccc(C(F)(F)F)c1)C(=O)NCc1cscn1 do in these assays?
USP28 block: 1.6; USP17 block: -1.7; USP30 inh: 10.6
